Measured values published in PubChem BioAssay (Tox21).
Inconclusive results are not listed. Active and inactive are the calls of the source. Unless noted, the call rests on the fitted dose curve; in most records, active means well fitted curve in the direction sought with a large enough effect in the repeat runs; inconclusive means weak or mixed curves; inactive means no such curve, though single readings can be large; an effect the other way counts as inactive or inconclusive.

Assays:
[1] = qHTS assay for small molecule agonists of the p53 signaling pathway (AID 651631; calls by dose curve; further: nearly all actives have a fitted effect of over 15% in size)
Summary of the method: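 Beta-lactamase reporter activity under p53 response elements was quantified in HCT-116 cells by FRET fluorescence, following 16 h incubation with test compounds at 37 °C and 2 h substrate development at room temperature.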

[2] = qHTS assay for small molecules that induce genotoxicity in human embryonic kidney cells expressing luciferase-tagged ATAD5 (AID 651632); further: nearly all actives have a fitted effect of over 15% in size
Summary of the method: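 Luminescent reporter readout, HEK293T ATAD5-luc line: 16 hr drug exposure (37C, 5% CO2) followed by Amplite, 30 min RT.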

[3] = qHTS assay for small molecule agonists of the p53 signaling pathway - cell viability (AID 651633; calls by dose curve;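 further: p53RE-bla HCT reporter cells with a stable beta-lactamase p53 reporter; series mostly up to about 83 µM; nearly all actives have a fitted effect of over 30% in size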)
Summary of the method: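 p53RE-bla cells, seeded at 4,000 per well and rested 5 h at 37 C/5% CO2, received compounds in DMSO for 16 h at 37 C. CellTiter-Glo was then added, and luminescence was read after 30 min at room temperature to gauge cytotoxicity.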

[4] = qHTS assay for small molecule disruptors of the mitochondrial membrane potential - cell viability (AID 720634; calls by dose curve;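 further: human HepG2 liver cancer cells; series mostly up to about 83 µM; nearly all actives have a fitted effect of over 20% in size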)
Summary of the method: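 HepG2, 1 hr compound, 37 C. ATP luminescence via CellTiter-Glo, 30 min RT, same well as m-MPI.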

[5] = qHTS assay to test for compound auto fluorescence at 590 nm (red) in HepG2 cells (AID 720674)
Summary of the method: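 Rose Bengal sodium served as the red fluorophore standard. HepG2 monolayers (overnight attachment, MEM with 10% FBS) were exposed to test compounds for 1 hr at 37 C and read at Ex 540/Em 590 nm.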

[6] = qHTS assay to test for compound auto fluorescence at 535 nm (green) in HepG2 cells (AID 720675)
[7] = qHTS assay to test for compound auto fluorescence at 460 nm (blue) in HEK293 cells (AID 720678)
Summary of the method: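 HEK293, 2,000 cells/well, 10% dialyzed FBS; attach 4-5 hr 37C; pin compound or DMSO; o/n 37C/5% CO2; fluorescence 405/460 nm; triamterene-equivalent units.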

[8] = qHTS assay to test for compound auto fluorescence at 460 nm (blue) in HEK293 cell free culture (AID 720681)
Summary of the method: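 Test compounds were pinned into cell-free culture medium (DMEM with 10% FBS) and fluorescence was read directly at Ex/Em 405/460 nm. Signals were expressed as fluorescence equivalents of triamterene, with DMSO vehicle as control.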

[9] = qHTS assay to test for compound auto fluorescence at 535 nm (green) in HEK293 cell free culture (AID 720682)
Summary of the method: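 Each library compound, or DMSO control, is added by pintool to medium alone, comprising DMEM and 10% FBS. Emission at 535 nm following 485 nm excitation is quantified against fluorescein.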

[10] = qHTS assay to test for compound auto fluorescence at 590 nm (red) in HEK293 cell free culture (AID 720683)
Summary of the method: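 Tox21 10K library compounds were pinned into cell-free DMEM with 10% FBS and fluorescence was read at excitation 540 nm. Activity is expressed as Rose Bengal sodium equivalency.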

[11] = qHTS assay to test for compound auto fluorescence at 590 nm (red) in HepG2 cell free culture (AID 720684)
Summary of the method: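 Red fluorescence (540 nm excitation, 590 nm emission) was measured after compound transfer into cell-free MEM supplemented with 10% FBS. Values are equivalencies against Rose Bengal sodium.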

[12] = qHTS assay to test for compound auto fluorescence at 460 nm (blue) in HepG2 cell free culture (AID 720685)
Summary of the method: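 Compound (23 nL) or DMSO pinned into cell-free MEM with 10% FBS; blue fluorescence read at 405/460 nm excitation/emission, expressed as auto-fluorescence equivalency to triamterene.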

[13] = qHTS assay to test for compound auto fluorescence at 535 nm (green) in HepG2 cell free culture (AID 720686)
[14] = qHTS assay to test for compound auto fluorescence at 460 nm (blue) in HepG2 cells (AID 720687)
Summary of the method: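 Cells (2,000/well in MEM with 10% FBS) attached overnight at 37 C, then were exposed to compound or DMSO for 1 hr at 37 C, 5% CO2. Fluorescence read at Ex/Em 405/460 nm, expressed as triamterene-equivalent signal.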

[15] = biological target: Glucocorticoid receptor (Homo sapiens) (UniProt P04150); test: qHTS assay to identify small molecule agonists of the glucocorticoid receptor (GR) signaling pathway (AID 720691; active means well fitted activation curve with a large enough effect in the signal ratio in the repeat runs, not every such curve was filed as active; the % refers to the signal ratio)
Summary of the method: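 qHTS in GR-bla HeLa cells: 4 h settling at 37 C/5% CO2, 18 h compound incubation at 37 C, 2 h LiveBLAzer B/G FRET substrate at room temperature, fluorescence intensity measured.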

[16] = biological target: Glucocorticoid receptor (Homo sapiens) (UniProt P04150); test: qHTS assay to identify small molecule antagonists of the glucocorticoid receptor (GR) signaling pathway (AID 720692; active means well fitted inhibition curve with a large enough effect in the signal ratio in the repeat runs, not every such curve was filed as active; the % refers to the signal ratio)
Summary of the method: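 Inhibition of glucocorticoid signalling is measured in HeLa cells with a GRE-controlled beta-lactamase reporter; cells are co-treated with compound and 5 nM dexamethasone (final) for 18 h before FRET substrate readout.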

[17] = qHTS assay for small molecules that induce genotoxicity in human embryonic kidney cells expressing luciferase-tagged ATAD5 - cell viability (AID 651634; calls by dose curve; further: nearly all actives have a fitted effect of over 25% in size)
Summary of the method: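 Viability read: CellTiter-Fluor fluorescence, 30 min at 37C. Cells: HEK293T, luciferase-tagged ATAD5. Exposure: 15.5 hr, 37C, 5% CO2, compound or DMSO vehicle.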

[18] = qHTS assay for small molecule disruptors of the mitochondrial membrane potential (AID 720635)
Summary of the method: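 HepG2 cells (2,000/well) attached overnight at 37C, then took compound for 1 hr at 37C, 5% CO2. Mito-MPS dye was added for 30 min; fluorescence was read at 490/535 nm (monomers) and 540/590 nm (aggregates).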

[19] = qHTS assay to test for compound auto fluorescence at 590 nm (red) in HEK293 cells (AID 720679)
Summary of the method: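 Intensity at 540nm excitation and 590nm emission is reported as Rose Bengal sodium-equivalent autofluorescence. Measurements followed overnight exposure (37C, 5% CO2) of HEK293 cells, 2,000 per well, to 23 nL compound.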

[20] = qHTS assay to test for compound auto fluorescence at 535 nm (green) in HEK293 cells (AID 720680)

Measured: Potency

Chain of Glucocorticoid receptor (Homo sapiens) (P04150 whole entry, looked up): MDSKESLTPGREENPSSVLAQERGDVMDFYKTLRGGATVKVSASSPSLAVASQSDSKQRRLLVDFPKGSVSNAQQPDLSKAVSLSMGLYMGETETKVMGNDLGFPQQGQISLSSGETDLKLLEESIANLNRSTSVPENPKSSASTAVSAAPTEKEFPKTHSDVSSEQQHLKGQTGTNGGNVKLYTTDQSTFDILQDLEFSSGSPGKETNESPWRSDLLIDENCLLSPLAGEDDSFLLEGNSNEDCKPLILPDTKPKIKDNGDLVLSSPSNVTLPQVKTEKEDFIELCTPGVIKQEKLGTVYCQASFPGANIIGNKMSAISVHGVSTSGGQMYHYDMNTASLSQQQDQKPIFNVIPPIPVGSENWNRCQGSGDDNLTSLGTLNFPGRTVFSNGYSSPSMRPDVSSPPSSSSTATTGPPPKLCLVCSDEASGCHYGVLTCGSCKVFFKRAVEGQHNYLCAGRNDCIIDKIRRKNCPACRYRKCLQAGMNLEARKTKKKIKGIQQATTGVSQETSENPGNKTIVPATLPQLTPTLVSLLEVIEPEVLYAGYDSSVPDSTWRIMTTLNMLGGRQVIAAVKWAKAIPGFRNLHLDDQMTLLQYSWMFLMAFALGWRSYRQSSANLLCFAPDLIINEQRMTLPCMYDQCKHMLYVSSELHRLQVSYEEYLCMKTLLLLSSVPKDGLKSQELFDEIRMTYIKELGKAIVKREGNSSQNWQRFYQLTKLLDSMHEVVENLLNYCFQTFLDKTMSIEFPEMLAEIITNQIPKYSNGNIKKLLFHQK

C[Si](C)O[Si](C)(C)O[Si](C)(C)O[Si](C)C
inactive: [1] | [2] | [3] | [4] | [5] | [6] | [7] | [8] | [9] | [10] | [11] | [12] | [13] | [14] | [15] | [16]

NCc1ccccc1
inactive: [1] | [2] | [3] | [17] | [18] | [5] | [7] | [19] | [20] | [8] | [9] | [10] | [11] | [12] | [13] | [14] | [16]

COCCOCCOCCOCCOC
inactive: [1] | [2] | [3] | [4] | [18] | [5] | [6] | [7] | [19] | [20] | [8] | [9] | [10] | [11] | [12] | [13] | [14] | [15] | [16]

O=S(=O)(O)c1ccc(O)c2ncccc12
inactive: [1] | [2] | [3] | [17] | [18] | [5] | [6] | [19] | [20] | [8] | [9] | [10] | [11] | [12] | [14] | [15] | [16]

Cc1ccc2c(ccc3ccccc32)c1
inactive: [1] | [2] | [3] | [17] | [5] | [6] | [7] | [19] | [20] | [8] | [9] | [10] | [11] | [12] | [13] | [14]

CC(=O)[C@@]1(O)CC[C@H]2[C@@H]3C[C@H](C)C4=CC(=O)CC[C@]4(C)[C@H]3CC[C@@]21C
inactive: [1] | [2] | [3] | [17] | [5] | [6] | [7] | [19] | [8] | [9] | [10] | [11] | [12] | [13]

CCCC(C)C
inactive: [1] | [2] | [3] | [4] | [18] | [5] | [6] | [7] | [19] | [20] | [8] | [9] | [11] | [12] | [13] | [14] | [16]

Oc1ccc(O)c2c(O)cccc12
inactive: [1] | [2] | [3] | [4] | [5] | [6] | [7] | [8] | [9] | [10] | [11] | [12] | [13] | [14]

N#CCc1cccc(C(F)(F)F)c1
inactive: [1] | [2] | [3] | [4] | [18] | [5] | [7] | [19] | [20] | [8] | [11] | [12] | [13] | [14] | [15] | [16]

CC(=O)c1ccc2c(c1)[C@H](NC(=O)c1ccc(F)cc1)[C@@H](O)C(C)(C)O2
inactive: [1] | [2] | [3] | [17] | [5] | [6] | [7] | [19] | [20] | [8] | [9] | [10] | [11] | [12] | [13] | [14] | [15] | [16]

O=C=NC1CCC(CC2CCC(N=C=O)CC2)CC1 (configuration not stated)
inactive: [1] | [2] | [3] | [4] | [5] | [6] | [19] | [20] | [8] | [10] | [11] | [12] | [13] | [14] | [15] | [16]

CN(C)C/C=C(/c1ccc(Br)cc1)c1cccnc1
inactive: [1] | [2] | [3] | [17] | [5] | [6] | [19] | [20] | [9] | [10] | [11] | [12] | [13] | [14] | [16]

Cl/C(=C\n1cncn1)c1ccc(Cl)cc1Cl
inactive: [1] | [2] | [3] | [17] | [5] | [7] | [19] | [20] | [8] | [9] | [10] | [11] | [12] | [13] | [14]

CCN(CC)CCOC(=O)C1(c2ccccc2)CCCC1
inactive: [1] | [2] | [3] | [17] | [5] | [6] | [7] | [8] | [10] | [11] | [12] | [13] | [14] | [15] | [16]

CN1CCN(C2=Nc3ccccc3Sc3ccc(Cl)cc32)CC1
inactive: [1] | [2] | [3] | [4] | [5] | [6] | [7] | [19] | [20] | [8] | [9] | [10] | [11] | [12] | [13] | [14] | [16]
